Experimental data reported in the supplement of paper PMC10849652.
Targets with a hit are over-represented here; the source holds about 8,800 in all. About 0.5% of all pairs of compound and target were hits. Values without a mark were called inactive.

Tests used:
Test in all cases: log2 fold change, soluble protein after heating vs DMSO (PISA); higher = thermal stabilisation; K562 lysate, 10 uM; active = over 0.2 and 3.5 SD of the protein, either way, in both replicates (recomputed)
[1] = compound: C#Cc1cccc(Nc2ncnc3cc(OCCOC)c(OCCOC)cc23)c1 [erlotinib]
Outline: (§1)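 Soluble protein was defined as the supernatant remaining after 21,000xg for 90 min, following pooling of heated aliquots and adjustment to 0.5% NP-40 at 4°C. Before that, crude K562 extract at 1 mg/mL protein in PBS pH 7.4 with 1 mM MgCl2 was treated with 10 μM compound for 30 min and heated for 3 min across 48°C-58°C. Quantification used TMTpro 16plex LC-MS/MS with channel sums equalised, and values are log-two fold changes in thermal stability relative to solvent controls from duplicates.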

[2] = compound: C/C(=N\NC(=O)C1=CC(=CC=C1)S(=O)(=O)N2CCOCC2)/C3=C(C=CC(=C3)Cl)O
Outline: as §1

[3] = compound: C1=CC(=CC=C1C2=NC3=C(N2)C=C(C=C3)C(=O)N)OC4=CC=C(C=C4)Cl
Outline: as §1

[4] = compound: C1=CC2=C(C=CC(=C2)/C=C\3/C(=O)NC(=NCC4=CC=CS4)S3)N=C1
Outline: as §1

[5] = compound: C1=CC2=NC=CN=C2C=C1/C=C/3\C(=O)NC(=O)S3
Outline: as §1

[6] = compound: C1=CC=C(C=C1)C2=NC(=C(N2)C3=CC=NC=C3)C4=CC(=C(C=C4)Cl)O
Outline: as §1

[7] = compound: C1=CC=C2C(=C1)C3=NNC4=CC=CC(=C43)C2=O
Outline: as §1

[8] = compound: C1CCN(C1)C(=O)NC2=CC=CC(=C2)NC3=NC=C(C(=N3)NCCC4=CN=CN4)Br
Outline: as §1

[9] = compound: C1CN(CCC1(CC2=CC=C(C=C2)Cl)N)C3=NC=NC4=C3C=CN4
Outline: as §1

[10] = compound: C1COCCN1CCN2C3=CC=CC=C3N=C2NC(=O)C4=CC(=CC=C4)[N+](=O)[O-] [IRAK-1-4 Inhibitor I]
Outline: as §1

UniProt P30838, sequence (P30838 whole entry, looked up): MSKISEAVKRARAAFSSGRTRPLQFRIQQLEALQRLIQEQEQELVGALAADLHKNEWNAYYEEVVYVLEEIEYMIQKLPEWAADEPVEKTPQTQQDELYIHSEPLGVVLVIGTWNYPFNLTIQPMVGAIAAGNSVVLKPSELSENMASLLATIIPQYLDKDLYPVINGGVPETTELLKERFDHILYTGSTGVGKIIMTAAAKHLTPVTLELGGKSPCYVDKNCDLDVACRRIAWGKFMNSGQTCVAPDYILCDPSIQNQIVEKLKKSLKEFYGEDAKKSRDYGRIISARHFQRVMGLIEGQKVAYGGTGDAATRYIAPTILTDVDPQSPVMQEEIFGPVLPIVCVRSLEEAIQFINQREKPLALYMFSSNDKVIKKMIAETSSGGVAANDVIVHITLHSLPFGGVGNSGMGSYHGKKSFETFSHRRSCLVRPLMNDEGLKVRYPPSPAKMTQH
UniProt Q9P1F3, sequence (Q9P1F3 whole entry, looked up): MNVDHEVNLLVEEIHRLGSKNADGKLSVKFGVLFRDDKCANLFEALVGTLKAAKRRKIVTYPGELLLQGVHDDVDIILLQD
UniProt Q13155, sequence (Q13155 whole entry, looked up): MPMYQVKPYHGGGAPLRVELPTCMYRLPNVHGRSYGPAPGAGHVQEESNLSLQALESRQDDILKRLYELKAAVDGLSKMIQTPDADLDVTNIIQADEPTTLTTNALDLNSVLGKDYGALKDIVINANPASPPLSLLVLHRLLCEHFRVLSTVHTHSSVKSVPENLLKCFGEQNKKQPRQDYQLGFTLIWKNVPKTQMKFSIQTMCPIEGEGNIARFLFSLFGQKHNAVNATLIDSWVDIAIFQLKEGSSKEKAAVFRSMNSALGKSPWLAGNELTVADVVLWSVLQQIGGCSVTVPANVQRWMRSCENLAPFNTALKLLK
UniProt P35573, sequence (P35573 whole entry, looked up): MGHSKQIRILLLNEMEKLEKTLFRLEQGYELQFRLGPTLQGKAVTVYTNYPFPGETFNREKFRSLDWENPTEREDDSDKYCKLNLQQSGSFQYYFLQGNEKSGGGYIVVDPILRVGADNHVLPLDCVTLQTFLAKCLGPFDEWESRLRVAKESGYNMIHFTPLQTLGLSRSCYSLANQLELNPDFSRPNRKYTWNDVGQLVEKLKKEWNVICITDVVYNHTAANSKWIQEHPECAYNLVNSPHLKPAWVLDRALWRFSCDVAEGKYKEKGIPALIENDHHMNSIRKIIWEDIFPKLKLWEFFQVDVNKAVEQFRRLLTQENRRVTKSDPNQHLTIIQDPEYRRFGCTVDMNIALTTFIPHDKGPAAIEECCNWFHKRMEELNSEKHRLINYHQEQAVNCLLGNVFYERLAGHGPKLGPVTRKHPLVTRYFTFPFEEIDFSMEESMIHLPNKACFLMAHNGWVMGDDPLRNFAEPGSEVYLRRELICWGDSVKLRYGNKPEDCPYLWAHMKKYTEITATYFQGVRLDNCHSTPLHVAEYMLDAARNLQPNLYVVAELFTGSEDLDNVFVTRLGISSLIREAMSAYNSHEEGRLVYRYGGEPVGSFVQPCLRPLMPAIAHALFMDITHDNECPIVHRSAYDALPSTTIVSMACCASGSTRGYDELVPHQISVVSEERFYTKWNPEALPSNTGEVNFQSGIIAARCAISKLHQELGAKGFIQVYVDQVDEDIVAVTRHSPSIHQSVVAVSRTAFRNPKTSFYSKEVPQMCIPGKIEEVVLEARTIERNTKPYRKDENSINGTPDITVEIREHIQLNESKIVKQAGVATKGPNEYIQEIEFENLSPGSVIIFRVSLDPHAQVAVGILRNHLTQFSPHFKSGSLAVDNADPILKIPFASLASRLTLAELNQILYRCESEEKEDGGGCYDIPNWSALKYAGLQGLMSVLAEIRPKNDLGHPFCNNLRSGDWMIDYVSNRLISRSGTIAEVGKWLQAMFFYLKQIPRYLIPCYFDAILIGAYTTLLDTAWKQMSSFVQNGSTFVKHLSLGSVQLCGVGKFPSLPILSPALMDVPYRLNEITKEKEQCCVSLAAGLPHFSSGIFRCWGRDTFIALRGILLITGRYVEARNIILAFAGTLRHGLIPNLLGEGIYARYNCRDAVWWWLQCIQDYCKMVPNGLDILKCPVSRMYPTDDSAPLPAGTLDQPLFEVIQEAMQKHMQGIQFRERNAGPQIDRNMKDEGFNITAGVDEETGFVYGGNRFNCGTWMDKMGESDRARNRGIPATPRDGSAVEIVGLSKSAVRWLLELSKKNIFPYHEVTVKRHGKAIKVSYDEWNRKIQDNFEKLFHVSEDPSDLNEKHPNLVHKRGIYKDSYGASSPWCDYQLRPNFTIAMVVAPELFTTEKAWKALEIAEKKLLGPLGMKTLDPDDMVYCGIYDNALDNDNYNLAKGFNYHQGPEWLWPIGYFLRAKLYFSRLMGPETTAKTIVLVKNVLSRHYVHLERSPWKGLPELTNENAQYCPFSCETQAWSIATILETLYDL
UniProt Q9UH62, sequence (Q9UH62 whole entry, looked up): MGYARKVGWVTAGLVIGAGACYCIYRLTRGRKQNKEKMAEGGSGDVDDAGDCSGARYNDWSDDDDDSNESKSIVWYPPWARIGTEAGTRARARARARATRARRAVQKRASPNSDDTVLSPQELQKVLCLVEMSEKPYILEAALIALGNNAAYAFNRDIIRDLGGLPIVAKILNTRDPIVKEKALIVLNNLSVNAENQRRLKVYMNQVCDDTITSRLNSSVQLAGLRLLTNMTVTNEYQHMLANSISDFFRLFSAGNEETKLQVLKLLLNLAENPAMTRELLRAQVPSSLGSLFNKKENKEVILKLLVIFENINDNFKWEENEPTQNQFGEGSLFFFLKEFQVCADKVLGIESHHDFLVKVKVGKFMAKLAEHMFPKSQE
UniProt P55263, sequence (P55263 whole entry, looked up): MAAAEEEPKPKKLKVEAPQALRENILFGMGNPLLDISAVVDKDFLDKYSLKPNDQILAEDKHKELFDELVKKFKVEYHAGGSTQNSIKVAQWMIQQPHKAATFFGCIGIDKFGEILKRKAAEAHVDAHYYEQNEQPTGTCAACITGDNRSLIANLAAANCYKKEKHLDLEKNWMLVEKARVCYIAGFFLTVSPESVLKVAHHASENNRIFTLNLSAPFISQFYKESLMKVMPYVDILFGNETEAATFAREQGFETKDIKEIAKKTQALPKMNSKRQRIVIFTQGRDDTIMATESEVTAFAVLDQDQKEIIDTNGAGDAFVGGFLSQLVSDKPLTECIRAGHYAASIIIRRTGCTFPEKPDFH
UniProt P24752, sequence (P24752 whole entry, looked up): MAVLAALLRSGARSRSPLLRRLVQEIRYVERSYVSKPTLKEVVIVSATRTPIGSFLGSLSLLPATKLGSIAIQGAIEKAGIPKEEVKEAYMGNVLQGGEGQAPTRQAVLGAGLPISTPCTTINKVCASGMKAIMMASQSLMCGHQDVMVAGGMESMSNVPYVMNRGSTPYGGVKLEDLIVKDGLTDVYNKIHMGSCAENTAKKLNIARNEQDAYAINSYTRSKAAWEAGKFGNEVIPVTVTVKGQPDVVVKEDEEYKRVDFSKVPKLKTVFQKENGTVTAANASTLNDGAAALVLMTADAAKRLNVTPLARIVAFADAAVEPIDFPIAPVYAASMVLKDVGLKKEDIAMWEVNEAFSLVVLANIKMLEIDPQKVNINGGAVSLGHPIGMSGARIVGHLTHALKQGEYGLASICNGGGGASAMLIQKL
UniProt Q9NRW3, sequence (Q9NRW3 whole entry, looked up): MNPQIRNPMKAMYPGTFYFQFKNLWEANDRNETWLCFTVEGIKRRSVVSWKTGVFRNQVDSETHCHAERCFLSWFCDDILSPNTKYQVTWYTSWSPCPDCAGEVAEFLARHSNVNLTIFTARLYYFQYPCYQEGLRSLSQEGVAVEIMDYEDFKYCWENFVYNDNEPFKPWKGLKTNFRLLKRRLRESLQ
UniProt P07355, sequence (P07355 whole entry, looked up): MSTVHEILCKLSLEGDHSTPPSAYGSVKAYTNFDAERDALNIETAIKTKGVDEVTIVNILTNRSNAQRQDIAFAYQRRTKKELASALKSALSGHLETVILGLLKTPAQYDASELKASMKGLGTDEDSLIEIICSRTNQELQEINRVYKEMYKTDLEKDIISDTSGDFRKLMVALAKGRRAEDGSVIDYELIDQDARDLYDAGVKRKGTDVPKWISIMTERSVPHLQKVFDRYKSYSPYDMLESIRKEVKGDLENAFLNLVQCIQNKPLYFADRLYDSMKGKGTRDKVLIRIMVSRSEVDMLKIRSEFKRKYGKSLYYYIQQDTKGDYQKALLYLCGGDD
UniProt Q5VST6, sequence (Q5VST6 whole entry, looked up): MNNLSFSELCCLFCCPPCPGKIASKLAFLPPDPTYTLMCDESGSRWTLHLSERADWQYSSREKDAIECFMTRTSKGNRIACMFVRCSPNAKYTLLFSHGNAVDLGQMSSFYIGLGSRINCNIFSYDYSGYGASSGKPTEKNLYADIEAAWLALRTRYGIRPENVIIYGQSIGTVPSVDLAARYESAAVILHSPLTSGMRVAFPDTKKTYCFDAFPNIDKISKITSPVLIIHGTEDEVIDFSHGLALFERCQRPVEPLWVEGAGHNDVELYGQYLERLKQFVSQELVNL
UniProt P27216, sequence (P27216 whole entry, looked up): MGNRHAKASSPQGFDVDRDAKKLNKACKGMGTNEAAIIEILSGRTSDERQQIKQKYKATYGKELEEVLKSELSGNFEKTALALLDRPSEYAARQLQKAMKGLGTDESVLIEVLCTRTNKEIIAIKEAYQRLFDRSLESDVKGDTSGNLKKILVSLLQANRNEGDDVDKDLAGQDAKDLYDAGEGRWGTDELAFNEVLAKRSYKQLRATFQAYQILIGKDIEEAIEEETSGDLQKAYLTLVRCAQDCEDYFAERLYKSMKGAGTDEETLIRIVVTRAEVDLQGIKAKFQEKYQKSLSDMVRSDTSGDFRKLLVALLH
UniProt Q9BQI0, sequence (Q9BQI0 whole entry, looked up): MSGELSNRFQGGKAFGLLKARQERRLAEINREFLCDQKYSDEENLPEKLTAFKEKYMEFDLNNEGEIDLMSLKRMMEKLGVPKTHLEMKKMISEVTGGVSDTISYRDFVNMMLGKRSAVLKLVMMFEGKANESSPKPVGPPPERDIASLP

Row | Target | log2 fold change [1] | log2 fold change [2] | log2 fold change [3] | log2 fold change [4] | log2 fold change [5] | log2 fold change [6] | log2 fold change [7] | log2 fold change [8] | log2 fold change [9] | log2 fold change [10]
1 | ANKRD54 (UniProt Q6NXT1) | -0.005 | 0.01 | 0.122 | -0.036 | 0.025 | 0.037 | 0.02 | 0.008 | -0.035 | 0.003
2 | AK2 (UniProt P54819) | -0.011 | -0.052 | 0.035 | -0.002 | 0.002 | 0.016 | 0.014 | -0.008 | -0.002 | 0.005
3 | ACACB (UniProt O00763) | 0.042 | 0.097 | -0.025 | 0.018 | -0.02 | -0.01 | -0.008 | -0.005 | 0.015 | 0.025
4 | ACLY (UniProt P53396) | -0.006 | 0.037 | -0.018 | -0.013 | -0.011 | -0.016 | -0.018 | 0.002 | 0.019 | -0.01
5 | AGL (UniProt P35573) | 0.007 | 0.002 | 0.003 | -0.021 | -0.01 | 0.008 | -0.035 | -0.017 | -0.006 | 0.001
6 | ASCC2 (UniProt Q9H1I8) | 0.04 | -0.106 | -0.077 | 0.083 | 0.029 | -0.016 | -0.048 | -0.054 | 0.037 | -0.042
7 | ANXA1 (UniProt P04083) | -0.012 | 0.013 | 0.015 | 0.014 | -0.009 | -0.008 | -0.021 | 0.003 | 0.016 | -0.013
8 | ACAT1 (UniProt P24752) | 0.011 | 0.006 | -0.015 | 0.015 | 0.017 | -0.002 | -0.007 | -0.028 | 0.015 | 0.017
9 | ADK (UniProt P55263) | 0.219 | -0.024 | -0.028 | 0.132 | -0.079 | 0.047 | 0.011 | -0.049 | 0.026 | 0.063
10 | ANXA2 isoform 2 (UniProt P07355) | -0.009 | 0.041 | 0.023 | -0.003 | 0.003 | 0.004 | 0.025 | -0.006 | -0.001 | -0.01
11 | ACBD6 (UniProt Q9BR61) | 0.013 | -0.059 | 0.029 | 0.024 | -0.032 | -0.014 | -0.075 | -0.044 | -0.01 | 0.019
12 | AMDHD2 isoform 3 (UniProt Q9Y303) | -0.013 | -0.045 | 0.06 | -0.038 | 0.028 | -0.01 | -0.003 | 0.022 | 0.044 | 0.018
13 | ANP32E isoform 3 (UniProt Q9BTT0) | – | -0.079 | – | -0.002 | -0.011 | – | 0.012 | 0.075 | -0.01 | –
14 | ANXA13 isoform 2 (UniProt P27216) | -0.078 | 0.111 | -0.121 | -0.019 | -0.083 | -0.029 | 0.029 | – | – | -0.174
15 | ACLY isoform 2 (UniProt P53396) | – | -0.122 | – | 0.002 | -0.018 | 0.012 | -0.034 | -0.027 | -0.029 | -0.053
16 | ACVR1 (UniProt Q04771) | – | – | – | – | 0.074 | – | – | – | – | –
17 | ADK, A0A5F9ZH76 | – | – | – | – | 0 | – | – | – | – | –
18 | ACAT1, A0A5F9ZHJ0 | – | – | – | – | – | -0.128 | – | – | – | 0.075
19 | ANLN (UniProt Q9NQW6) | -0.006 | -0.142 | 0.007 | -0.019 | -0.072 | 0.01 | -0.019 | -0.045 | -0.002 | -0.017
20 | ABCA3 (UniProt Q99758) | -0.022 | -0.028 | -0.033 | 0.036 | -0.096 | 0.037 | 0.211 | -0.118 | 0 | 0.114
21 | ANXA2 (UniProt H0YL33) | -0.153 | – | 0.088 | – | -0.108 | -0.027 | – | – | – | -0.031
22 | ANKRD30A (UniProt Q9BXX3) | – | – | – | – | 0.035 | -0.06 | – | 0.415 | 0.144 | -0.176
23 | ACYP2 (UniProt P14621) | -0.057 | 0.256 | 0.007 | -0.176 | 0.002 | -0.049 | -0.185 | – | – | -0.011
24 | AIMP2 isoform 2 (UniProt Q13155) | – | – | – | – | 0.056 | 0.061 | – | – | – | 0.006

Row | Target | log2 fold change [1] | log2 fold change [2] | log2 fold change [3] | log2 fold change [4] | log2 fold change [5] | log2 fold change [6] | log2 fold change [7] | log2 fold change [8] | log2 fold change [9] | log2 fold change [10]
25 | AMDHD2 (UniProt Q9Y303) | – | -0.527 (active) | – | 0.212 | – | – | -0.391 | – | – | –
26 | ARMCX3 (UniProt Q9UH62) | 0.023 | -0.02 | -0.005 | 0.009 | 0.033 | -0.005 | -0.043 | -0.016 | 0.064 | 0.03
27 | AKR1C3 (UniProt P42330) | 0.002 | 0.023 | -0.1 | 0.029 | 0.008 | 0.3 (active) | 0.024 | 0.05 | 0.029 | -0.017
28 | AP5B1 (UniProt Q2VPB7) | 0.006 | – | -0.05 | – | -0.069 | 0.014 | – | 0.073 | 0.046 | 0.03
29 | ARHGEF2 (UniProt V9GYF0) | – | -0.056 | – | -0.125 | – | 0.012 | 0.078 | -0.009 | -0.058 | 0.062
30 | AP3D1 isoform 2 (UniProt O14617) | 0.029 | -0.082 | -0.15 | -0.162 | – | – | -0.026 | – | – | –
31 | ALKBH1 (UniProt Q13686) | 0.033 | -0.042 | -0.02 | 0.052 | – | 0.024 | -0.022 | 0.211 | 0.041 | -0.11
32 | ABHD13 (UniProt Q7L211) | – | 0.015 | – | 0.021 | 0.011 | – | -0.071 | 0.176 | 0.04 | –
33 | ACTG1 (UniProt K7EM38) | – | – | – | – | – | – | – | -0.162 | -0.155 | –
34 | ALDH18A1 isoform 2 (UniProt P54886) | – | -0.298 | – | -0.142 | – | 0.092 | -0.05 | – | – | 0.046
35 | ABRACL (UniProt Q9P1F3) | -0.013 | – | 0.056 | – | 0.103 | – | – | – | – | –
36 | ARL13B (UniProt Q3SXY8) | 0.043 | 0.06 | -0.195 | -0.039 | 0.118 | -0.033 | 0.094 | – | – | 0.038
37 | ABHD17B (UniProt Q5VST6) | -0.08 | -0.047 | -0.011 | 0.044 | -0.043 | 0 | 0.021 | 0.064 | -0.111 | 0.014
38 | ABI1 isoform 6 (UniProt Q8IZP0) | – | – | – | – | – | – | – | -0.167 | 0.213 | –
39 | ALKBH7 (UniProt Q9BT30) | -0.169 | – | -0.02 | – | – | 0 | – | -0.033 | 0.027 | -0.04
40 | ADAR isoform 4 (UniProt P55265) | -0.029 | -0.114 | -0.06 | -0.031 | 0.002 | 0.001 | -0.029 | 0.002 | -0.017 | 0
41 | ALDH3A1 (UniProt P30838) | 0.147 | – | 0.257 | – | – | 0.147 | – | – | – | 0.059
42 | AGPAT2 (UniProt O15120) | -0.032 | -0.064 | 0.013 | 0.245 | – | -0.114 | 0.024 | -0.038 | 0.069 | -0.027
43 | ANKRD44 isoform 2 (UniProt Q8N8A2) | -0.034 | -0.035 | 0.002 | -0.083 | -0.016 | – | -0.257 | -0.059 | -0.032 | –
44 | AIF1L (UniProt Q9BQI0) | -0.035 | – | -0.008 | – | -0.014 | 0.012 | – | 0.329 | -0.008 | -0.049
45 | APOBEC3C (UniProt Q9NRW3) | 0.054 | 0.058 | -0.029 | 0.066 | 0.056 | -0.017 | 0.015 | 0.031 | -0.003 | 0.038
46 | ANKRD10 (UniProt Q9NXR5) | 0.023 | 0.045 | -0.041 | 0.009 | 0.055 | 0.012 | -0.066 | – | – | -0.059
47 | AKT2 (UniProt P31751) | -0.011 | 0.082 | -0.013 | -0.005 | -0.022 | -0.025 | 0.009 | -0.014 | -0.017 | -0.045
